# According to PubChem BioAssay (NCATS):
# Several values for one entry are separate records, joined by “and”; a condition that tells them apart may be missing. Equal values may be shown once. A number with no mark means an inactive call. Results filed as inconclusive are left out. Activity calls are given as the source filed them. Unless noted, the call rests on the fitted dose curve; in most records, active means well fitted curve in either direction with a large enough effect (not every such curve was filed as active); inconclusive means small, poorly fitted or top-dose-only effect, or another doubt; inactive means flat fitted curve, though single readings scatter.
# Key:
# [1] = molecular target: Lysosomal acid glucosylceramidase (Homo sapiens) (UniProt P04062); experiment: Glucocerebrosidase-p2 (AID 348; in the data active means potency below about 10 µM; further: potency means the concentration at half of the fitted maximal effect); details: purified GBA, blue fluorogenic substrate, 40 min
# Method in brief: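 Compounds titrated from 0.6 nM upwards against 0.2 nM enzyme in pH 5.9 citric acid/KH2PO4, taurocholate, tween-20; blue fluorogenic substrate 80 uM, 40 min room temperature, stopped and read Ex 365/Em 440 for AC50.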
# [2] = AP1 Signaling Pathway (AID 357); details: ME-180 AP-1-bla reporter, EGF-induced, beta-lactamase ratio, 5 h; at 7.69 µM (top of the series) unless noted;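 further: ME-180 reporter cells stimulated with EGF at its EC50 level; on the % scale 0 is the no-effect control and ±100 the full control effect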
# Method in brief: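 Titration-series screen for positive or negative modulators of EC50 EGF-induced signaling in ME-180 cells carrying an AP-1-driven beta-lactamase reporter. After 5 hours at 37 degrees Celsius, CCF4 460nm/530nm emission ratio gave %Activity; AC50 values derived.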
# [3] = molecular target: Cytochrome P450 1A2 (Homo sapiens) (UniProt P05177); experiment: p450-cyp1a2 (AID 410; calls by dose curve; further: potency means the concentration at half of the fitted maximal effect;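 on activity change, negative = inhibition: -100% = full effect of reference inhibitor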); details: recombinant CYP1A2, luciferin-ME demethylation, luminescence; series mostly up to 11.4 µM
# Method in brief: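 Human CYP1A2 (20nM) demethylated Luciferin-ME at its Km (100uM) in 100mM KPO4. After 10 min compound preincubation, NADPH regeneration ran the reaction 60 min at room temperature. Luciferin was read by luminescence, normalized to 57 uM furafylline.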
# [4] = Stat Signaling Pathway (AID 446); details: ME-180 SIE beta-lactamase reporter, IL-6 stimulated, 5 h;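 further: ME-180 cervical cancer cells given 40 pM IL-6 alongside compound; SIE-controlled beta-lactamase reporter measured as 460/530 nm FRET emission ratio; on the % scale 0 is the no-effect control and ±100 the full control effect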
# Method in brief: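 IL-6/STAT signaling read in ME-180 cells via an SIE beta-lactamase reporter. Stimulus was 40 pM IL-6 (its AC50) for 5 hrs, so both activation and inhibition register.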
# [5] = molecular target: Mitogen-activated protein kinase 10 (Mus musculus) (UniProt Q61831); experiment: JNK3 AlphaScreen Assay (AID 530); details: JNK3 lysate, c-Jun phosphorylation; series mostly up to 11.4 µM;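 further: kinase came from lysate of stimulated human HepG2 cells; signal reports phosphorylation of biotinylated GST-cJun 1-79 at Ser73 with 10 µM ATP; on the % scale 0 is the no-effect control and ±100 the full control effect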
# Method in brief: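 qHTS format: compounds tested as titrations against IL-1beta/TNF-alpha-activated HepG2 lysate JNK3 with biotin-GST-cJun substrate and 10 uM ATP at room temperature. Loss of anti-phospho-cJun AlphaScreen signal indicates inhibition.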
# [6] = molecular target: 3',5'-cyclic-AMP phosphodiesterase 4B (Homo sapiens) (UniProt Q07343); experiment: qHTS Assay for Inhibitors of PDE-IV (AID 607; active means well fitted activation curve with a large enough effect in the main read-out, with a control signal flat, not every such curve was filed as active; further: % of control where 0% means no effect); details: HEK293 ACTOne CNG channel cells, membrane potential fluorescence; series mostly up to 22.9 µM
# Method in brief: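 Live HEK293 cells with a modified cyclic nucleotide-gated (CNG) channel report intracellular cAMP via membrane-potential dye fluorescence (ex 535/em 590 nm). Endogenous PDE-IV was targeted. Compounds were tested at up to 22.9 uM final; RO 20-1724 100 uM served as control.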
# [7] = NFAT Signaling Pathway (AID 444); details: Jurkat NFAT-bla M1, carbachol, beta-lactamase ratio, 5 h;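 further: carbachol stimulus at about its EC50 of 1 µM final; on the % scale 0 is the no-effect control and ±100 the full control effect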
# Method in brief: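 Jurkat cells with NFAT-driven β-lactamase reporter and co-expressed M1 receptor, stimulated with carbachol (final 1 uM, ~EC50), compound titration, 5 h at 37 °C. CCF4 loaded 1 h at RT; 460/530 nm ratio gave %activity and AC50.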
# [8] = molecular target: Glucocorticoid receptor (Homo sapiens) (UniProt P04150); experiment: GR-GFP Redistribution (AID 450;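 active means compounds whose dose series gives a full or clear partial fitted curve of increased nuclear translocation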; further: potency means the concentration at half of the fitted maximal effect); details: U2OS GR-GFP nuclear translocation, laser cytometry, 2 h
# [9] = molecular target: Glucocorticoid receptor (Homo sapiens) (UniProt P04150); experiment: GR-EFC Redistribution (AID 451; calls by dose curve; further: potency means the concentration at half of the fitted maximal effect); details: CHO-K1 GR-EFC translocation, beta-gal luminescence, 2 h
# Method in brief: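 CHO-K1 cells expressing nuclear EA and GR-ED fragments of b-gal; compounds titrated up to 46 uM final, 2 h at 37 C. GR nuclear translocation read as complemented b-gal luminescence after 1 h RT detection.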
# [10] = molecular target: Cytochrome P450 2C9 (Homo sapiens) (UniProt P11712); experiment: qHTS Assay for Inhibitors and Substrates of Cytochrome P450 2C9 (AID 883; active means well fitted curve in the direction sought with a large enough effect; an effect the other way counts as inactive or inconclusive; further: potency means the concentration at half of the fitted maximal effect; nearly all actives have a fitted effect of over 60% in size); details: recombinant CYP2C9, luciferin-H luminescence, 60 min; series mostly up to 11.4 µM
# Method in brief: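 10nM CYP2C9 + 100uM Luciferin-H (=KM), 25mM KPO4; cpd 10 min 37C; NADPH regen, 60 min 37C; stop/detect with P450 Glo-Buffer 20 min; luminescence. Norm. to 57uM sulphaphenazole as full inhibition.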
# [11] = molecular target: Cytochrome P450 2C19 (Homo sapiens) (UniProt P33261); experiment: qHTS Assay for Inhibitors and Substrates of Cytochrome P450 2C19 (AID 899; active means well fitted curve in the direction sought with a large enough effect; an effect the other way counts as inactive or inconclusive; further: potency means the concentration at half of the fitted maximal effect; nearly all actives have a fitted effect of over 60% in size); details: recombinant CYP2C19, luciferin-H EGE luminescence; series mostly up to 11.4 µM
# Method in brief: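 Luminescent read-out of luciferin formed from Luciferin-H EGE (10uM, equal to KM). Enzyme 5nM in 50mM KPO4; compound added, 10 min at 37C, then NADPH regenerating system for 60 min at 37C. Full inhibition defined by 57uM ketoconazole.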
# [12] = molecular target: ATP-dependent 6-phosphofructokinase (Trypanosoma brucei brucei) (UniProt O15648); experiment: qHTS Assay to Find Inhibitors of T. brucei phosphofructokinase: hit validation (AID 492961; active means well fitted curve in the direction sought with a large enough effect; an effect the other way counts as inactive or inconclusive; further: on the % scale 0 is the no-effect control and ±100 the full control effect); details: T. brucei PFK, ADP-Glo luminescence; series mostly up to 51.4 µM
# Method in brief: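 Luminescence from ADP-Glo reports ADP generated as T. brucei PFK (1.25 nM) phosphorylates 0.5 mM fructose-6-phosphate using 0.1 mM ATP. Reactions ran 45 min at room temperature, pH 8.0.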
# [13] = qHTS profiling for inhibitors of Plasmodium falciparum proliferation (AID 504749; active means well fitted curve in the direction sought with a large enough effect; an effect the other way counts as inactive or inconclusive;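 further: 0% = DMSO vehicle and full inhibition = artemisinin control; nearly all actives have a fitted effect of over 60% in size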); details: P. falciparum in erythrocytes, SYBR Green DNA, 72 h, at 28.7 µM (top of the series)
# Method in brief: (§1)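 Readout was DNA-dye fluorescence from lysed cultures, ex 485/em 535 nm. Parasitized red cells had grown 72 h with compound; data scaled between 0.29 uM artemisinin and DMSO wells and corrected using vehicle-only plates.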
# [14] = test system: AS120; experiment: as above; details: P. falciparum in erythrocytes, SYBR Green DNA, 72 h; series mostly up to 28.7 µM
# Method in brief: as §1
# [15] = test system: ATS189; experiment: as above; details: P. falciparum in erythrocytes, SYBR Green DNA, 72 h; series mostly up to 28.7 µM
# Method in brief: as §1
# [16] = test system: W2; experiment: as above; details: P. falciparum in erythrocytes, SYBR Green DNA, 72 h; series mostly up to 28.7 µM
# Method in brief: as §1
# [17] = molecular target: Cytochrome P450 3A4 (Homo sapiens) (UniProt P08684); experiment: qHTS Assay for Activators of Cytochrome P450 3A4 (AID 885; active means well fitted curve in the direction sought with a large enough effect; an effect the other way counts as inactive or inconclusive; further: nearly all actives have a fitted effect of over 65% in size); details: recombinant CYP3A4, Luciferin-PPXE luminescence, 60 min; series mostly up to 11.4 µM
# Method in brief: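 Quantitative HTS format: compounds preincubated with 20nM human CYP3A4 and Luciferin-PPXE substrate at KM, reaction started by NADPH regeneration, stopped after 60 min, luciferase luminescence read 20 min later.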
# [18] = qHTS Assay for Identification of Small Molecule Agonists for Hypoxia Response Element Signaling Pathway (AID 914; active means well fitted activation curve with a large enough effect in the signal ratio, with a control signal flat, not every such curve was filed as active; the % refers to the signal ratio; further: % of control where 0% means no effect); details: ME-180 (cervical carcinoma) HRE-bla reporter, beta-lactamase ratio, CoCl2, 17 h; activation: active compounds read high
# Method in brief: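 AC50 values come from titration-series %Activity, taken as the 460/530nm ratio of CCF4 fluorescence (excitation 405nm). CellSensor HRE-bla ME-180 cells were treated 17 hours at 37 C with compound plus an EC50 level of CoCl2.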
# [19] = molecular target: Cytochrome P450 3A4 (Homo sapiens) (UniProt P08684); experiment: qHTS Assay for Inhibitors and Substrates of Cytochrome P450 3A4 (AID 884; active means well fitted curve in the direction sought with a large enough effect; an effect the other way counts as inactive or inconclusive; further: potency means the concentration at half of the fitted maximal effect; nearly all actives have a fitted effect of over 50% in size); details: recombinant CYP3A4, Luciferin-PPXE luminescence; series mostly up to 57.1 µM
# Method in brief: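 20 nM human CYP3A4 with 25 uM Luciferin-PPXE (at KM) in 200 mM KPO4, preincubated 10 min with compound; NADPH regeneration started a 60 min RT reaction. Luciferin detected by luminescence, normalized to 57 uM ketoconazole as full inhibition.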
# [20] = at 7.69 µM (top of the series) unless noted
# Cytochrome P450 2C9 (Homo sapiens), sequence (P11712 whole entry, looked up): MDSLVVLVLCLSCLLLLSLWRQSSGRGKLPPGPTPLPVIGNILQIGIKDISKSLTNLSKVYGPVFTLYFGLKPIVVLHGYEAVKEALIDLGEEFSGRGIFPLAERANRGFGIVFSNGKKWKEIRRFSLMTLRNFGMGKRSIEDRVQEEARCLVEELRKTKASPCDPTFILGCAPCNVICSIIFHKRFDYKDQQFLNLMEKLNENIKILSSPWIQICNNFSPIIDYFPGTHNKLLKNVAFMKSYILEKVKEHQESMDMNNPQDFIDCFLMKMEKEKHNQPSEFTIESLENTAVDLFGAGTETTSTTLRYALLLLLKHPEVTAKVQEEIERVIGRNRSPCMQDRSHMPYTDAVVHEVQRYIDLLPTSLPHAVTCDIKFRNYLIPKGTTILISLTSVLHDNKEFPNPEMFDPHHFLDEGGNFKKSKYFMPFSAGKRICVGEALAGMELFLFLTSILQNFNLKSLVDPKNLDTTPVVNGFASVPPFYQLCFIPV
# Cytochrome P450 1A2 (Homo sapiens), sequence (P05177 whole entry, looked up): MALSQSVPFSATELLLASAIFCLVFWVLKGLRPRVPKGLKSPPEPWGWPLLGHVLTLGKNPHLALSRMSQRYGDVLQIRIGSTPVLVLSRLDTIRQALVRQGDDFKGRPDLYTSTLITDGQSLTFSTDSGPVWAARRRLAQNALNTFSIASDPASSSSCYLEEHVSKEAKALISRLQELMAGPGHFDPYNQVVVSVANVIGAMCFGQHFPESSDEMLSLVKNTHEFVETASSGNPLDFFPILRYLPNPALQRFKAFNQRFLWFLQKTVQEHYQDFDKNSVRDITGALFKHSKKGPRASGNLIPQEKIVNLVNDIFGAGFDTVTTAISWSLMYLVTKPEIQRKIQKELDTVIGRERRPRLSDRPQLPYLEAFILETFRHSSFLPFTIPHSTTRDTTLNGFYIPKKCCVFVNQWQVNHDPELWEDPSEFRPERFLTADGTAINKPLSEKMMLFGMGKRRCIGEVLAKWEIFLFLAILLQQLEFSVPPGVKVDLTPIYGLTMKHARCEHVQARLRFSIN
# Cytochrome P450 3A4 (Homo sapiens), sequence (P08684 whole entry, looked up): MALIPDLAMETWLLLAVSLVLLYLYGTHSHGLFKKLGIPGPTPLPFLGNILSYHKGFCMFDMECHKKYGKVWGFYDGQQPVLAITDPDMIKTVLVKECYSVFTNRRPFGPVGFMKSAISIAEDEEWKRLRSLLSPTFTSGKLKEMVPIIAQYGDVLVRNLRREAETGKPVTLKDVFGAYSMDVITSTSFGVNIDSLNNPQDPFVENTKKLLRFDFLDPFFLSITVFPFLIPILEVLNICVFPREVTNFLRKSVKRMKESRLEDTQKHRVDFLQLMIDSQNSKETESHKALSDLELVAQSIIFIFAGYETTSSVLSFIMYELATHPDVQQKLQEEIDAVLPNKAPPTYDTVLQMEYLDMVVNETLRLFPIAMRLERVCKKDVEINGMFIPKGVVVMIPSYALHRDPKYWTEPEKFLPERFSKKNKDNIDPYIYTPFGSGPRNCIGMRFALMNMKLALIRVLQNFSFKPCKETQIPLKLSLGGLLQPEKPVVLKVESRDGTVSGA
# Glucocorticoid receptor (Homo sapiens), sequence (P04150 whole entry, looked up, the tested form may be a part): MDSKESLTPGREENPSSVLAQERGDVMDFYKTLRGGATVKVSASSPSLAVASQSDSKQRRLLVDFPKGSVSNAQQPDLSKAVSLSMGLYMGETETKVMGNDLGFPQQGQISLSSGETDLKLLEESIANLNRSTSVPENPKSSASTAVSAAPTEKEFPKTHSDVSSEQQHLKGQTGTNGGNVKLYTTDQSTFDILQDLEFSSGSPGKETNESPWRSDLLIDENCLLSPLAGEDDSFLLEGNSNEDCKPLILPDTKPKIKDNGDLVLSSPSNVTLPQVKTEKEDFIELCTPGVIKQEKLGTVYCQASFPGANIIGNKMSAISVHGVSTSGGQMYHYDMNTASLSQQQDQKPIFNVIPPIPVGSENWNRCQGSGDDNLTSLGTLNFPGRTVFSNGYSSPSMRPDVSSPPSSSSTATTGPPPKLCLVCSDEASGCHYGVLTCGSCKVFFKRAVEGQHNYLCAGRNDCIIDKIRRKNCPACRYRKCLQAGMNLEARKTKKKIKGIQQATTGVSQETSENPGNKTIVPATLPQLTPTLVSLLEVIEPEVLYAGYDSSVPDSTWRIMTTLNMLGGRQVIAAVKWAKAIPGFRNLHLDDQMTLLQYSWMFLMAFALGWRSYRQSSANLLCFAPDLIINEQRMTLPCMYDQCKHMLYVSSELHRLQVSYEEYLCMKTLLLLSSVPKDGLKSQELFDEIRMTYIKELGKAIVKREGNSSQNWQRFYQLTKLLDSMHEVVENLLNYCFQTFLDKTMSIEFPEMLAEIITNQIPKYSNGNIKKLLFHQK
# Lysosomal acid glucosylceramidase (Homo sapiens), sequence (P04062 whole entry, looked up): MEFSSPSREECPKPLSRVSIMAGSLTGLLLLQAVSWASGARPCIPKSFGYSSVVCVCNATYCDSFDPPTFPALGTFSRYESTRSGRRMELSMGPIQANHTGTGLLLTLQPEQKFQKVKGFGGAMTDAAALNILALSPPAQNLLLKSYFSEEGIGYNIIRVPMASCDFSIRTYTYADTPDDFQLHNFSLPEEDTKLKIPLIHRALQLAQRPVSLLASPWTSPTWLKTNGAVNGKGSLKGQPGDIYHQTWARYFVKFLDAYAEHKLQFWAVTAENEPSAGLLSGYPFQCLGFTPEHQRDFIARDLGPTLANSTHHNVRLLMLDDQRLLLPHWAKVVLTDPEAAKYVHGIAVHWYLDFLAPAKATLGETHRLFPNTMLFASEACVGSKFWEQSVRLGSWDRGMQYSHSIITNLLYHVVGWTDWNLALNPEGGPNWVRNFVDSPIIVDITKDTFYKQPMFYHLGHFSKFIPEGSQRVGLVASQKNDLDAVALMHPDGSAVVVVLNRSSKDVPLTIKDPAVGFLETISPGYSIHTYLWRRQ
# 3',5'-cyclic-AMP phosphodiesterase 4B (Homo sapiens), sequence (Q07343 whole entry, looked up): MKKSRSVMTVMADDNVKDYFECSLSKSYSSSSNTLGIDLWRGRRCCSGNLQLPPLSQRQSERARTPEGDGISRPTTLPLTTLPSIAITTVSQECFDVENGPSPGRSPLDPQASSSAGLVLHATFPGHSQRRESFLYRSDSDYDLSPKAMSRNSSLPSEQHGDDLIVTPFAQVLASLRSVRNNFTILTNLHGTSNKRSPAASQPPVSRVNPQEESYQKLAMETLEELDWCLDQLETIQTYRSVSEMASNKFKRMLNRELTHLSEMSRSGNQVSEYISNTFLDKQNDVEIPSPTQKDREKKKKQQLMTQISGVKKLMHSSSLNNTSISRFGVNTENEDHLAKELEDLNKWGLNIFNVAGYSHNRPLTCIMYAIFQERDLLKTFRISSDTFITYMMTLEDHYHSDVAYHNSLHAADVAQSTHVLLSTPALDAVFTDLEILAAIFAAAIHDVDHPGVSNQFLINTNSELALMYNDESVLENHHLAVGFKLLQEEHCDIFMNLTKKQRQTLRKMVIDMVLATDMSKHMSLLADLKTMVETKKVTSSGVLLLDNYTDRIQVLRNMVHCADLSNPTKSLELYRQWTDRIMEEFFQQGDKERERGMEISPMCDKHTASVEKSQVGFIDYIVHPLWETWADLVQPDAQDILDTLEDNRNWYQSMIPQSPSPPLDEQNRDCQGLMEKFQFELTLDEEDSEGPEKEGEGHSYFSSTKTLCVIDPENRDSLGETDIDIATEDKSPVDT
# Cytochrome P450 2C19 (Homo sapiens), sequence (P33261 whole entry, looked up): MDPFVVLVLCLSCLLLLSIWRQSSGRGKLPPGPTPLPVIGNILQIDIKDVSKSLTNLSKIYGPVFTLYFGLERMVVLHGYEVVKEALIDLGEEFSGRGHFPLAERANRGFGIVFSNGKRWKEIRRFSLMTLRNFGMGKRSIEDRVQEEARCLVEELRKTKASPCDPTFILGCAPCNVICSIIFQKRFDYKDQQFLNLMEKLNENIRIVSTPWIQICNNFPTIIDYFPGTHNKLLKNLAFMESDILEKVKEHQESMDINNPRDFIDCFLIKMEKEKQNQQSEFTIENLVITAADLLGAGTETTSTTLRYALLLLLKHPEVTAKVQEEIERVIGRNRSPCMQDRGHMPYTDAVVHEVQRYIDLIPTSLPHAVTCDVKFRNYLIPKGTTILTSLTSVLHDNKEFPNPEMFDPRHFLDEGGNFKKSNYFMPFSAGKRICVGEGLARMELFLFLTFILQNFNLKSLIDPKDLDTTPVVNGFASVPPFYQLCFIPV
# ATP-dependent 6-phosphofructokinase (Trypanosoma brucei brucei), sequence (O15648 whole entry, looked up): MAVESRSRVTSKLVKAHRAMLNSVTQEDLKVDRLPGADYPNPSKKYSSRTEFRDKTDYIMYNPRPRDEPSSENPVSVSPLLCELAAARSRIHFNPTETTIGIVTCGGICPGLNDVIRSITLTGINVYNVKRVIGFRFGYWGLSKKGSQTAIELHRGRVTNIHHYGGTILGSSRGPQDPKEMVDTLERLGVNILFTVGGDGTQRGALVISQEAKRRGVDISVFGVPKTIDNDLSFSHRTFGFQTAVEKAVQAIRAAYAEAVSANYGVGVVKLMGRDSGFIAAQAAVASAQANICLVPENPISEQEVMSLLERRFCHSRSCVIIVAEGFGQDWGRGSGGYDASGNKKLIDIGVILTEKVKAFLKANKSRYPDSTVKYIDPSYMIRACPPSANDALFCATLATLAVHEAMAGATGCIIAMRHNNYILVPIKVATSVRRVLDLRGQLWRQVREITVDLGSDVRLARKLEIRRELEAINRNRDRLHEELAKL
structure (smiles),measurement,setting,value
CC1=NN(c2ccc(S(=O)(=O)O)cc2)C(=O)/C1=C\c1ccc(Cl)cc1,Potency,[1],> 11.4 µM
same,"activity change, negative = inhibition",[2],3.84%
same,"activity change, negative = inhibition",[3],-8.9% [at 2.29 µM]
same,"activity, negative = inhibition",[4]; [20],-1.78%
same,Potency,[5],inactive
same,Potency,[6],inactive
C[C@H](Oc1ccc(Oc2cnc3ccc(Cl)cc3n2)cc1)C(=O)O,Potency,[1],> 11.4 µM
same,"activity change, negative = inhibition",[2],-24.4% [at 38 µM]
same,"activity change, negative = inhibition",[7]; at 7.69 µM (top of the series),8.25%
same,"activity change, negative = inhibition",[7]; at 38 µM (top of the series),7.14%
same,"activity, negative = inhibition",[4]; at 7.69 µM (top of the series),-19.5%
same,"activity, negative = inhibition",[4]; at 38 µM (top of the series),-10.1%
same,Potency,[8],> 46 µM
same,Potency,[9],> 46 µM and > 9.22 µM
same,Potency,[5],inactive
same,Potency,[6],inactive
Oc1ccc(Cl)cc1Cc1cc(Cl)cc(Cc2cc(Cl)ccc2O)c1O,Potency,[1],> 11.4 µM
same,"activity change, negative = inhibition",[2],-14%
same,"activity change, negative = inhibition",[3],-23.8% [at 2.29 µM]
same,Potency,[8],> 46 µM
same,Potency,[9],> 9.22 µM
same,Potency,[5],inactive
same,Potency,[6],inactive
same,Potency,[10],2.51 µM (active)
same,Potency,[11],1.26 µM (active)
Cc1onc(-c2c(F)cccc2Cl)c1C(=O)N[C@@H]1C(=O)N2[C@H]1SC(C)(C)[C@H]2C(=O)O,Potency,[1],> 11.4 µM
same,"activity change, negative = inhibition",[2],-24%
same,"activity change, negative = inhibition",[7]; [20],13.8%
same,"activity, negative = inhibition",[4]; [20],5.59%
same,Potency,[8],> 46 µM
same,Potency,[9],> 9.22 µM
same,Potency,[5],inactive
same,Potency,[6],inactive
same,outcome,[12],inactive
same,"activity, negative = inhibition",[13]; parasite line A,1.43%
same,"activity, negative = inhibition",[13]; parasite line B,6.57%
same,Potency,[14],inactive
same,Potency,[15],inactive
same,Potency,[16],inactive
COc1ccc2ccccc2c1/C=C\C(=O)c1ccccc1,Potency,[1],> 11.4 µM
same,"activity change, negative = inhibition",[2],-15.4%
same,Potency,[3],3.16 µM (active)
same,Potency,[8],> 46 µM
same,Potency,[9],> 9.22 µM
same,Potency,[5],inactive
same,Potency,[6],inactive
same,Potency,[10],1.26 µM (active)
same,Potency,[17],inactive
same,Potency,[11],0.316 µM (active)
same,activation,[18],22.5%
c1ccc(SCCc2ccncc2)cc1,Potency,[1],> 11.4 µM
same,"activity change, negative = inhibition",[2],9.37%
same,Potency,[3],0.2 µM (active)
same,"activity, negative = inhibition",[4]; [20],-2.72%
same,Potency,[9],> 9.22 µM
same,Potency,[6],inactive
same,Potency,[10],1.26 µM (active)
same,Potency,[19],2.51 µM (active)
same,Potency,[17],inactive
same,Potency,[11],0.794 µM (active)
CCOc1ccc(N=NS(=O)(=O)O)cc1,Potency,[1],> 11.4 µM
same,"activity change, negative = inhibition",[2],8.26%
same,"activity change, negative = inhibition",[7]; [20],-0.735%
same,"activity, negative = inhibition",[4]; [20],8.88%
same,Potency,[8],> 46 µM
same,Potency,[9],> 9.22 µM
same,Potency,[5],inactive
same,Potency,[6],inactive
